This passage reports outcome and AC50 results from PubChem BioAssay (EPA / NIEHS).

Broadly, the AC50 is the concentration giving half of the maximal activity seen.

The nature of assay [1]: ATG_DR4_LXR_CIS: Attagene CIS-FACTORIAL HepG2 Assay for human Liver X Receptor (LXR), DR4 submotif (AID 2282929). The conditions noted are these: HepG2 Attagene DR4 cis-reporter, mRNA transcription; actives raise or lower the signal. An outline of the steps:
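Fluorescence intensity of labelled reporter cDNA fragments, separated by capillary electrophoresis, gives the signal. HepG2 cells bearing cis-regulated reporter constructs were treated 24 h; activity fitted bidirectionally relative to DMSO negative control.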

The nature of assay [2]: ATG_Ets_CIS: Attagene CIS-FACTORIAL HepG2 Assay for human Erythroblast Transformation Specific (ETS) (AID 2282941). The conditions noted are these: HepG2 ETS cis-reporter transcription, actives raise or lower the signal. An outline of the steps:
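Multiplexed reporter transcript profiling: HepG2, 24 h treatment, total RNA to cDNA, PCR, 6-FAM labelling, HpaI cut, capillary electrophoresis. Gain- or loss-of-signal fitted against DMSO.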

Assay [3] concerns the target Hypoxia-inducible factor 1-alpha (Homo sapiens) (UniProt Q16665). Briefly: ATG_HIF1a_CIS: Attagene CIS-FACTORIAL HepG2 Assay for human Hypoxia Inducible Factor 1 (HIF1A) (AID 2282951). The conditions noted are these: HepG2 Attagene cis-factorial HIF1a reporter transcription; actives raise or lower the signal. An outline of the steps:
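Fluorescence intensity of capillary-separated, 6-FAM-labelled reporter amplicons gives mRNA induction in HepG2 cells carrying transfected cis-promoter reporter units; cells exposed 24 h, responses fitted up or down from DMSO.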

In assay [4] the target is Hepatocyte nuclear factor 6 (Homo sapiens) (UniProt Q9UBC0). The experiment in a line: ATG_HNF6_CIS: Attagene CIS-FACTORIAL HepG2 Assay for human Hepatocyte Nuclear Factor 6 (HNF6) (AID 2282952). To be noted: HepG2 Attagene cis-factorial HNF6 reporter transcription; actives raise or lower the signal. In outline: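 Endogenous factor activity read in transiently transfected HepG2 via promoter-regulated reporter transcripts. RNA harvested 24 h post-dosing, reverse-transcribed, PCR-amplified, FAM-labelled, HpaI-digested and resolved by capillary electrophoresis; fitted in both directions against DMSO.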
Hepatocyte nuclear factor 6 (Homo sapiens), sequence (Q9UBC0 whole entry, looked up): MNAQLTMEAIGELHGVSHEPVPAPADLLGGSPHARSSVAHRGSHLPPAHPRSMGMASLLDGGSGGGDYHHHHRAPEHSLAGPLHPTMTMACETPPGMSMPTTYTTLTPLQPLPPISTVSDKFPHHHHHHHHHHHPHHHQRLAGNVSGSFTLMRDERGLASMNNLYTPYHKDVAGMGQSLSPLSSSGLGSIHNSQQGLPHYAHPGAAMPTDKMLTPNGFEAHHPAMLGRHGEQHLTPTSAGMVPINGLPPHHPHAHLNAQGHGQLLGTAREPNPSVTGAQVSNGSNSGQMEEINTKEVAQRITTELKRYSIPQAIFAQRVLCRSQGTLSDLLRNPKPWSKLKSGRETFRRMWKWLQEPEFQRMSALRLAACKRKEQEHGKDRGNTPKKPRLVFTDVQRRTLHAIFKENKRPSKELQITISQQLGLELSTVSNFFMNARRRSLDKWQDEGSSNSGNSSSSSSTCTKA

For assay [5], the target named is Heat shock factor protein 1 (Homo sapiens) (UniProt Q00613). The experiment in a line: ATG_HSE_CIS: Attagene CIS-FACTORIAL HepG2 Assay for human Heat Shock Transcription Factor 1 (HSE) (AID 2282953). To be noted: HepG2 HSE cis-reporter, Attagene RNA transcription; actives raise or lower the signal. In outline: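 Reporter mRNA induction in HepG2 is measured 24 h after dosing, using transiently transfected multiplexed cis-regulated reporter units. Signal comes from capillary electrophoresis of labelled RT-PCR products, with DMSO as negative control.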
Heat shock factor protein 1 (Homo sapiens), sequence (Q00613 whole entry, looked up): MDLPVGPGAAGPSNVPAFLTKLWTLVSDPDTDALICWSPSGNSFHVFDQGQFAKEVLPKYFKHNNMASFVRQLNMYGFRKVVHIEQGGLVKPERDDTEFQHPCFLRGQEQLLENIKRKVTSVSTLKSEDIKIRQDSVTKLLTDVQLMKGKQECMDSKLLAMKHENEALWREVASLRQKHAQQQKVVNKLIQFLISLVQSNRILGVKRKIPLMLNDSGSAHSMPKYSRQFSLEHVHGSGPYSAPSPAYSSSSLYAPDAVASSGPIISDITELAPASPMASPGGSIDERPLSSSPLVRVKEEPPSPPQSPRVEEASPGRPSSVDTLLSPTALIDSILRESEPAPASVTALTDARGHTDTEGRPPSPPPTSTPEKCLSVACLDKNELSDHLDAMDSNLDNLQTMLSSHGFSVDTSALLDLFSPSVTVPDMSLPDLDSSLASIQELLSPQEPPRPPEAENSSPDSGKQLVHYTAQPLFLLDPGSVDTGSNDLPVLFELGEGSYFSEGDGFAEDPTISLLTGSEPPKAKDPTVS

Assay [6] is described as follows: ATG_Sox_CIS: Attagene CIS-FACTORIAL HepG2 Assay for human SRY-box transcription factor (SOX) (AID 2282960). To be noted: HepG2 Attagene cis-factorial SOX reporter, mRNA; actives raise or lower the signal. An outline of the steps:
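Measures mRNA induction of a SOX1-associated reporter in HepG2 after 24 h dosing. Fluorescently labelled RT-PCR fragments are separated by capillary electrophoresis, and gain or loss relative to DMSO control is fitted.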

The nature of assay [7]: ATG_TA_CIS: Attagene CIS-FACTORIAL HepG2 Assay for human TA Basal Promoter (AID 2282964). To be noted: HepG2 Attagene CIS-factorial TA basal promoter reporter; actives raise or lower the signal. In outline:
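Cis-factorial format in HepG2: reporters report endogenous factors, not chimeric Gal4 fusions. After 24 h treatment, reporter transcripts were measured by RT-PCR-capillary electrophoresis fluorescence, analysed bidirectionally versus DMSO.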

A short description of assay [8]: ATG_TCF_b_cat_CIS: Attagene CIS-FACTORIAL HepG2 Assay for human T-Cell-Factor with beta-catenin (TCF/b-cat) (AID 2282965). To be noted: HepG2 TCF/beta-catenin cis-reporter transcription, actives raise or lower the signal. An outline of the steps:
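Measured: reporter mRNA in HepG2 transiently transfected with cis-promoter reporter units, 24 h after chemical addition. Fitting was bidirectional, DMSO as negative control.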

Assay [9] can be described thus: ATG_TAL_CIS: Attagene CIS-FACTORIAL HepG2 Assay for human TAL Basal Promoter (AID 2282966).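 Also: background control endpoint measuring basal TAL promoter reporter mRNA not a specific factor.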 To be noted: HepG2 Attagene cis-factorial TAL promoter reporter; actives raise or lower the signal. In outline: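 Background-control endpoint: basal TAL promoter reporter transcripts in transiently transfected HepG2, measured 24 h after dosing. Read-out by RT-PCR with fluorescent primer extension and capillary electrophoresis; gain or loss of signal fitted relative to DMSO.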

The nature of assay [10]: ATG_TGFb_CIS: Attagene CIS-FACTORIAL HepG2 Assay for human Transforming Growth Factor (TGF) (AID 2282967). The conditions noted are these: HepG2 Attagene CIS TGFb reporter, mRNA transcription; actives raise or lower the signal. In outline:
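Multiplexed cis-reporter HepG2 system, 24 h treatment; mRNA induction read by fluorescence after RT-PCR and CE; DMSO negative control, bidirectional curve fitting.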

Assay [11] deals with X-box-binding protein 1 (Homo sapiens) (UniProt P17861). Briefly: ATG_Xbp1_CIS: Attagene CIS-FACTORIAL HepG2 Assay for human X-box Binding Protein 1 (XBP1) (AID 2282972). The conditions noted are these: HepG2 XBP1 cis-element reporter, Attagene multiplex; actives raise or lower the signal. In outline: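 Human hepatoma HepG2, cis-element reporter system, 24 h treatment; mRNA quantified by RT-PCR/CE fluorescence; fit relative to DMSO.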
X-box-binding protein 1 (Homo sapiens), sequence (P17861 whole entry, looked up): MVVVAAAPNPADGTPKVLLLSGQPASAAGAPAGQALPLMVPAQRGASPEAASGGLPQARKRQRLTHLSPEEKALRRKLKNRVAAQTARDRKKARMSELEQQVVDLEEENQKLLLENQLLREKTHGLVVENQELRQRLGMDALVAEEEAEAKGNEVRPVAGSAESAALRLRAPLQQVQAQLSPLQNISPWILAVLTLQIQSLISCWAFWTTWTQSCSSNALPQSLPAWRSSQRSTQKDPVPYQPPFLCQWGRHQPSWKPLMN

For assay [12], the target named is Transcriptional activator Myb (Homo sapiens) (UniProt P10242). Briefly: ATG_Myb_CIS: Attagene CIS-FACTORIAL HepG2 Assay for human Myeloblastosis (Myb) Proto-Oncogene Transcription Factor (AID 2282986). The conditions noted are these: HepG2 Attagene CIS-FACTORIAL Myb reporter transcription; actives raise or lower the signal. An outline of the steps:
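Transiently transfected HepG2 cells, treated 24 h. Reporter mRNA quantified by RT-PCR/capillary electrophoresis; bidirectional fit relative to DMSO.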

Assay [13] has as its target Nuclear respiratory factor 1 (Homo sapiens) (UniProt Q16656). The experiment in a line: ATG_NRF1_CIS: Attagene CIS-FACTORIAL HepG2 Assay for human Nuclear Respiratory Factor 1 (NRF1) Orphan Gene (AID 2282987). The conditions noted are these: HepG2 NRF1 cis-element reporter, Attagene multiplex; actives raise or lower the signal. In outline:
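Cells (HepG2, transient MRTU transfection) are exposed to compound for 24 h, then RNA isolated and reporter mRNA amplified and fluorescently labelled. Fragments are separated by capillary electrophoresis; signal change is fitted bidirectionally relative to DMSO.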

Assay [14] deals with Myc proto-oncogene protein (Homo sapiens) (UniProt P01106). The experiment in a line: ATG_Myc_CIS: Attagene CIS-FACTORIAL HepG2 Assay for human Myelocytomatosis (Myc) Proto-Oncogene Transcription Factor (AID 2282990). The conditions noted are these: HepG2, Attagene cis-reporter transcription factor activity; actives raise or lower the signal. In outline: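 Cells of the HepG2 human liver line bear multiple cis-driven reporter transcription units. Reporter mRNA after 24 h exposure is reverse-transcribed, amplified, labelled and resolved by capillary electrophoresis, with gain- or loss-of-signal fitting relative to DMSO.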
Myc proto-oncogene protein (Homo sapiens), sequence (P01106 whole entry, looked up): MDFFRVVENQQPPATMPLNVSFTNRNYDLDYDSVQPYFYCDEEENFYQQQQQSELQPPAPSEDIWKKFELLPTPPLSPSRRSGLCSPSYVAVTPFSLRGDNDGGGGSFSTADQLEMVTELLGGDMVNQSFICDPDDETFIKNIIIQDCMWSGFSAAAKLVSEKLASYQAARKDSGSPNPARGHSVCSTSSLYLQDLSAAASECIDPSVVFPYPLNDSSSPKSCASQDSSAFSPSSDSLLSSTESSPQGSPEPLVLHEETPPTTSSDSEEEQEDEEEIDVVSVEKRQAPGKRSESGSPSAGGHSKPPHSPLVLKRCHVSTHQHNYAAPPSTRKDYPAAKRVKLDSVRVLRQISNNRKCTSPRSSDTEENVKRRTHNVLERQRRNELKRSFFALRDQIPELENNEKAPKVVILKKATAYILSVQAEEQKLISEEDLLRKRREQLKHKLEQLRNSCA

The nature of assay [15]: ATG_NRF2_ARE_CIS: Attagene CIS-FACTORIAL HepG2 Assay for human Nuclear Factor Erythroid 2 Related Factor 2 (NFR2) response to Antioxidant Response Elements (ARE) (AID 2282992).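 As to AC50: reporter mRNA level measured by RT-PCR and capillary electrophoresis fluorescence.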 The conditions noted are these: HepG2 Attagene ARE/NRF2 reporter, transcription factor activity; actives raise or lower the signal. An outline of the steps: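 Fluorescence intensity of reporter-specific cDNA fragments, separated by capillary electrophoresis, reflects mRNA induction in transfected HepG2 cells at 24 h. Activity is fitted bidirectionally, DMSO serving as baseline.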

The nature of assay [16]: ATG_Oct_MLP_CIS: Attagene CIS-FACTORIAL HepG2 Assay for human Octamer-Binding Transcription Factor (Oct) (AID 2282993). The conditions noted are these: HepG2 Attagene cis-factorial Oct reporter, mRNA; actives raise or lower the signal. In outline: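 After 24 h compound exposure, transfected HepG2 cells were lysed for total RNA; reporter-specific cDNA was PCR-amplified, fluorescently labelled and sized by capillary electrophoresis. Bidirectional curve fitting used DMSO as baseline.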

Assay [17] deals with Nuclear receptor subfamily 1 group I member 2 (Homo sapiens) (UniProt O75469). Briefly: ATG_PXR_TRANS: Attagene TRANS-FACTORIAL HepG2 Assay for human Pregnane X Receptor (PXR) (AID 2283008; active = hit-call score of the fitted dose curve at least 0.9, where 1 is the maximum). An outline of the steps:
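Transient HepG2 transfectants carrying multiplexed reporter transcription units; PXR activity read through a Gal4 chimera. 24 h exposure. RT-PCR/CE fluorescence; upward curve fit referenced to DMSO.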

The nature of assay [18]: ATG_XTT_Cytotoxicity: Cytotoxicity Assessment in the Attagene TRANS-FACTORIAL HepG2 Assay (AID 2283584; active = hit-call score of the fitted dose curve at least 0.9, where 1 is the maximum). In outline:
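Viability endpoint from XTT after 24 h chemical exposure of reporter-transfected human HepG2 liver cells; signal loss fitted relative to DMSO negative control.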

The target of assay [19] is Cellular tumor antigen p53 (Homo sapiens) (UniProt P04637). Briefly: ATG_p53_CIS: Attagene CIS-FACTORIAL HepG2 Assay for human p53 Transcription Factor (AID 2282994). To be noted: HepG2 p53 cis-element reporter, Attagene mRNA; actives raise or lower the signal. An outline of the steps: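 Transiently transfected HepG2 (multiple cis reporter transcription units); exposure 24 h; reporter RNA via RT-PCR, 6-FAM extension, 2 h HpaI digest at 37 C, CE detection; DMSO baseline.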
Cellular tumor antigen p53 (Homo sapiens), sequence (P04637 whole entry, looked up): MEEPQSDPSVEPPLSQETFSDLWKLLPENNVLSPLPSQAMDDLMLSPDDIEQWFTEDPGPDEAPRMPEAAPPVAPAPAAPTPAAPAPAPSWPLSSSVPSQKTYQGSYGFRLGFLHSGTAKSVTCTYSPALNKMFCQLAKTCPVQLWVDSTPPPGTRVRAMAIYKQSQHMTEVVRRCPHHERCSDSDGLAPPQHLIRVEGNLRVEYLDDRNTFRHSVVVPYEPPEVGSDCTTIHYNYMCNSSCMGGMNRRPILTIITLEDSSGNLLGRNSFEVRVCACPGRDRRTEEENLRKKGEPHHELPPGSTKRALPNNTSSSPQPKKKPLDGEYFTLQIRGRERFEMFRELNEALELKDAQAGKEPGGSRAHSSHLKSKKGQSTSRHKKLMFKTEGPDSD

A short description of assay [20]: ATG_M_06_CIS: Attagene CIS-FACTORIAL HepG2 Assay for M06 Transcription Factor (Internal Marker) (AID 2282950). The conditions noted are these: HepG2 Attagene CIS-FACTORIAL M06 internal marker reporter; actives raise or lower the signal. An outline of the steps:
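Measured 24 h post-dosing in transiently transfected HepG2 cells, this internal-marker endpoint reports reporter mRNA via RT-PCR with fluorescent primer extension and capillary electrophoresis. DMSO served as negative control and baseline for bidirectional fitting.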

SMILES strings stand for the structures. Results filed as inconclusive are left out. Activity calls are given as the source filed them. The calls were made as follows, unless noted: active = hit-call score of the fitted dose curve at least 0.9, where 1 is the maximum; inactive = score below 0.9.

Nuclear receptor subfamily 1 group I member 2 (Homo sapiens), sequence (O75469 whole entry, looked up, the tested form may be a part): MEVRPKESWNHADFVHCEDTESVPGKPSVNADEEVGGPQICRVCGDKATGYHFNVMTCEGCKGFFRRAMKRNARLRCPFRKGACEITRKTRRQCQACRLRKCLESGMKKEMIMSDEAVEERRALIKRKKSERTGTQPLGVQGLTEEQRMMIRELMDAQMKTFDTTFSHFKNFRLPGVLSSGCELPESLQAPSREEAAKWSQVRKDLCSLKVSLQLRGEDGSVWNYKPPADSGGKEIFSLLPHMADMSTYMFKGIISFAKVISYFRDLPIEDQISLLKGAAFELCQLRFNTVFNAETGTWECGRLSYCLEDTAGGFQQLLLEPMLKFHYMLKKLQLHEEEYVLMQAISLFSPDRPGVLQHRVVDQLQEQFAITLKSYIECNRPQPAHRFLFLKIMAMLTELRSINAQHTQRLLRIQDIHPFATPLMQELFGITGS
Nuclear respiratory factor 1 (Homo sapiens), sequence (Q16656 whole entry, looked up, the tested form may be a part): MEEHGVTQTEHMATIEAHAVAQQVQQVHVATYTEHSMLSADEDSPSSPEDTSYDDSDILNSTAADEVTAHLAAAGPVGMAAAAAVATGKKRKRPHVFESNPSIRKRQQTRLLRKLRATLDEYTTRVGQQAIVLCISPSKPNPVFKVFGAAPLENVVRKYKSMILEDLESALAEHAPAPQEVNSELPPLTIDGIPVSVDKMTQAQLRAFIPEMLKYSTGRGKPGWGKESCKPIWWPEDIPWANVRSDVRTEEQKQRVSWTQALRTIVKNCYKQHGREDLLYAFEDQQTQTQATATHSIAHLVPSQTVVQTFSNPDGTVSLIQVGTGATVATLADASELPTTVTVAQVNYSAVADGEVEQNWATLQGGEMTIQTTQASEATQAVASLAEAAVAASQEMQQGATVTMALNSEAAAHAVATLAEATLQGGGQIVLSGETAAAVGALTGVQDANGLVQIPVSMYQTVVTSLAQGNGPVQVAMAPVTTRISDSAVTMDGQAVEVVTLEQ
Transcriptional activator Myb (Homo sapiens), sequence (P10242 whole entry, looked up): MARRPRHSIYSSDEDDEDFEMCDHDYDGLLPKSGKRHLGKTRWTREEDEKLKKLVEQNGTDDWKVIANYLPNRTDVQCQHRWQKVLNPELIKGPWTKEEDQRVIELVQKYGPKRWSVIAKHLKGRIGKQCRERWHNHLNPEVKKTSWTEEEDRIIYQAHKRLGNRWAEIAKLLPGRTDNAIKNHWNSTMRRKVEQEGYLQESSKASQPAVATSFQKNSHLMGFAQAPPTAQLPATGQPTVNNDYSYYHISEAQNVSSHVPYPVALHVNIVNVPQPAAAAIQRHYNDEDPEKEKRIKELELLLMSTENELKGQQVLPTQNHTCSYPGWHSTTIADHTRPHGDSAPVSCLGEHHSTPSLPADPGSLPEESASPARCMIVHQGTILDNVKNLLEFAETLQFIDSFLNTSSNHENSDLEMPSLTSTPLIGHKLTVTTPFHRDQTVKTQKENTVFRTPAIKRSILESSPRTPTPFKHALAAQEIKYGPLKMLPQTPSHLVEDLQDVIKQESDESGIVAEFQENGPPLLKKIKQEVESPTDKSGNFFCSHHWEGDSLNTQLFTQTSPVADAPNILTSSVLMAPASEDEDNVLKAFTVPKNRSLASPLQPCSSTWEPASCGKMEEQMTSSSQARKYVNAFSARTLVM
Hypoxia-inducible factor 1-alpha (Homo sapiens), sequence (Q16665 whole entry, looked up): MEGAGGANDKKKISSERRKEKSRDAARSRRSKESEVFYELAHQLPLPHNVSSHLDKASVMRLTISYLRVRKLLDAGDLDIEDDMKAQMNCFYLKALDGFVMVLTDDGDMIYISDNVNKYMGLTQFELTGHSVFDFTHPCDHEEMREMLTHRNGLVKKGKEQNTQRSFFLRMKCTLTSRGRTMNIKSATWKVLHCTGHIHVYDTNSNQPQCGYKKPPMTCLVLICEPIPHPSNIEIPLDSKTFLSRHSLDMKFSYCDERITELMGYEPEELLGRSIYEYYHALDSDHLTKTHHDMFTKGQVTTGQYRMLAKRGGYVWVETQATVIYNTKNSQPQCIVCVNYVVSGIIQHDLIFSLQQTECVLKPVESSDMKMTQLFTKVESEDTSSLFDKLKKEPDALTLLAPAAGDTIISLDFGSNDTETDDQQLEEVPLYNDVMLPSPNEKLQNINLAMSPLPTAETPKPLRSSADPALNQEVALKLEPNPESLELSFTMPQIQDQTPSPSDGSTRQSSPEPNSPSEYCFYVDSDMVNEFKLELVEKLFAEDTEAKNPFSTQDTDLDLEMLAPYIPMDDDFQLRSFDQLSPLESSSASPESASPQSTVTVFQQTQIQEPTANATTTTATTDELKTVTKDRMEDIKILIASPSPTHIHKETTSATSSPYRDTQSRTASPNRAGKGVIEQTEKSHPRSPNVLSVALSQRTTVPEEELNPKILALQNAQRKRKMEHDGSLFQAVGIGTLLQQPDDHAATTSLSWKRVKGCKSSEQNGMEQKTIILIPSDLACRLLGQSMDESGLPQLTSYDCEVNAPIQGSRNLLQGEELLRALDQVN

For the compound `CCCC(=O)OC/C=C(\C)CCC=C(C)C`, the call in assay [1], in [2], in assay [3], in assay [4], in assay [5] and in assay [6] was inactive. Besides, the compound was classed as inactive in [7], in assay [8], in assay [9], in assay [10], in [11] and in assay [12]. In addition, the call in [13], in assay [14], in [15], in assay [16], in [17] and in assay [18] was inactive.

As to `CCCC(=O)OC`, the compound was called inactive in assay [1], in assay [2], in assay [3], in assay [4], in assay [5] and in assay [6]. Besides, the outcome in [7], in assay [8], in [9], in assay [10], in assay [11] and in assay [12] was inactive. The compound was called inactive in assay [13], in assay [14], in assay [15], in assay [16], in [19] and in [17].

As to `COc1ccccc1OCC(O)CO` (stereo unspecified), the compound was called inactive in [1], in assay [2], in assay [20], in [4], in assay [6] and in [7]. In addition, the outcome in [8], in assay [9], in [10], in [11], in [12] and in [13] was inactive. Besides, the compound was classed as inactive in assay [14], in assay [15], in [16], in [19], in assay [17] and in assay [18].

For the compound `C[C@H]1C[C@H]2[C@@H]3CCC4=CC(=O)C=C[C@]4(C)[C@@]3(F)[C@@H](O)C[C@]2(C)[C@@]1(O)C(=O)CO`, the AC50 in assay [1] was 166 µM (active); in assay [7], 100 µM (active); in assay [8] it was 150 µM (active); in assay [11], 158 µM (active); in assay [12], 180 µM (active); in assay [15], 100 µM (active). Besides, the AC50 in assay [19] was 39.4 µM (active); in assay [17], 0.685 µM (active). Moreover, the result in [2], in assay [4], in assay [5], in assay [9], in assay [10] and in assay [13] was inactive. Also, the compound was called inactive in [14], in assay [16] and in assay [18].
